{"source": "paper PMC4336329", "about": "(PLoS ONE, 2015)", "note": "The whole screen tested about 310,000 compounds, of which about 14,000 (4.5%) showed an effect of 50% or more. Effects have a minus sign here. The entries come from a sample that favours strong results as a whole.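 Also: peak tail current of the secondary pulse compared with the same well before compound.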", "data": [{"target": "human ether-à-go-go-related gene (hERG) potassium channel (human, UniProt Q12809)", "sequence (Q12809 whole entry, looked up)": "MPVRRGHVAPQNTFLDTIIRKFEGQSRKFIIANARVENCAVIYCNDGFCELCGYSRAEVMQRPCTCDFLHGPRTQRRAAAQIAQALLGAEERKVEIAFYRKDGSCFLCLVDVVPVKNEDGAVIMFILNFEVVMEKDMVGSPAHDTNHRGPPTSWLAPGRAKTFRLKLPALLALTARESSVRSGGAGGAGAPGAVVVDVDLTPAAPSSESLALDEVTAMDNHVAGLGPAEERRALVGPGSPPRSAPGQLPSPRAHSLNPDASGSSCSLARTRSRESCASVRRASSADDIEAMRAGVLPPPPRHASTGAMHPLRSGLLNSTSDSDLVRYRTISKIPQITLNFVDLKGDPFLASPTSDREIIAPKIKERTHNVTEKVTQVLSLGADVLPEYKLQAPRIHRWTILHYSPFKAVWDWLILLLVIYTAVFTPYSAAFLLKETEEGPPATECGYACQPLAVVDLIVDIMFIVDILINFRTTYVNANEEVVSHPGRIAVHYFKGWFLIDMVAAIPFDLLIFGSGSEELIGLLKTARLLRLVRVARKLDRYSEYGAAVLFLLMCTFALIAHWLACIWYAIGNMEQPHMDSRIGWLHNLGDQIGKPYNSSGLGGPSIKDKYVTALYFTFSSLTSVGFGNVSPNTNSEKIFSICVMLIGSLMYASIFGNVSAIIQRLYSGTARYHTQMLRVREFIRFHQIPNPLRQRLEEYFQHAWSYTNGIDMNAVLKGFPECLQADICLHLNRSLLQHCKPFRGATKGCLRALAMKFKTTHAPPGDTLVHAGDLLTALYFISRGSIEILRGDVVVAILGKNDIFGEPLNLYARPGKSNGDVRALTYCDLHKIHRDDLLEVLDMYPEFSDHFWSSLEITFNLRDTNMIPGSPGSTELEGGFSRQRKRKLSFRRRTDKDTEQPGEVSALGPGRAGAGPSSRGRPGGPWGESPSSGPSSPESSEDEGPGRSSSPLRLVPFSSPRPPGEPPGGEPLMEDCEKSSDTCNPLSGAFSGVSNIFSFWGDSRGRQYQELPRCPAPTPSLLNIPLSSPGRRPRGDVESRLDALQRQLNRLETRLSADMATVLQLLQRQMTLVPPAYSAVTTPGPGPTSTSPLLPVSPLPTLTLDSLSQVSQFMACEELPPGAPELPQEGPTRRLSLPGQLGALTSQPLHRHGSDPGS", "test": "primary screen, population patch clamp on CHO cells stably expressing hERG; higher = less effect of the substance", "units": {"hERG current change (%, negative = inhibition) at 10uM": "%"}, "values": [{"smiles": "Cc1ccc(C(=O)c2c3ccccc3[n+]([O-])n2CCC(N)=O)cc1", "hERG current change (%, negative = inhibition) at 10uM": -5.98}, {"smiles": "Cc1cc(C)c(C)c(S(=O)(=O)N2CCC(C(=O)NCC(c3ccccc3)N(C)C)CC2)c1C", "note": "(stereo not shown)", "hERG current change (%, negative = inhibition) at 10uM": -48.9}, {"smiles": "Br.Cn1c(=N)n(CC(=O)c2cccs2)c2ccccc21", "hERG current change (%, negative = inhibition) at 10uM": -0.146}, {"smiles": "Cc1ccc2cc(CN(CCc3ccccc3)C(=S)NCCCN(C)C)c(=O)[nH]c2c1", "hERG current change (%, negative = inhibition) at 10uM": -72}, {"smiles": "CCOP(=O)(OCC)C(O)c1ccc(OC)c(OC)c1", "note": "(stereo not shown)", "hERG current change (%, negative = inhibition) at 10uM": 15.6}, {"smiles": "O=C(CSc1nc2ccccc2c(=O)n1CCC(=O)N1CCN(c2ccccc2)CC1)NCC1CCCO1", "note": "(stereo not shown)", "hERG current change (%, negative = inhibition) at 10uM": -45.6}, {"smiles": "CCOC(=O)c1[nH]c2ccc(OC)cc2c1NC(=O)CCN1CCSCC1", "hERG current change (%, negative = inhibition) at 10uM": -5.8}, {"smiles": "CCCCCn1c(=O)c(C(=O)c2ccccc2)nc2ccccc21", "hERG current change (%, negative = inhibition) at 10uM": -77.6}, {"smiles": "O=S(=O)(CCSc1nc2ccccc2o1)c1nc2ccccc2s1", "hERG current change (%, negative = inhibition) at 10uM": -5.57}, {"smiles": "CCOc1ccc(CC(=O)NCC2(N3CCCCC3)CCCCC2)cc1", "hERG current change (%, negative = inhibition) at 10uM": -17}, {"smiles": "CC12CN(C(=O)c3ccccc3Br)CC(C)(CN(C(=O)c3ccccc3Br)C1)C2=O", "hERG current change (%, negative = inhibition) at 10uM": -4.96}, {"smiles": "CSc1ccc(/C=N\\Nc2nncn2N)cc1.Cl", "hERG current change (%, negative = inhibition) at 10uM": 10.9}, {"smiles": "COc1ccc(CN2CCN(C(=O)Cc3ccccc3)CC2)c(OC)c1", "hERG current change (%, negative = inhibition) at 10uM": -31.5}, {"smiles": "Cc1ccccc1CN(C)CC(=O)NC(C)CCc1ccccc1", "note": "(stereo not shown)", "hERG current change (%, negative = inhibition) at 10uM": -17.2}, {"smiles": "Cc1ccc(NC(=O)COc2ccccc2C(=O)NCc2ccccc2)cc1", "hERG current change (%, negative = inhibition) at 10uM": -31.1}, {"smiles": "Cc1oc(-c2ccccc2)nc1CS(=O)CC(=O)O", "note": "(stereo not shown)", "hERG current change (%, negative = inhibition) at 10uM": 10.2}, {"smiles": "Cc1ccc(CN2CCN(Cc3cnc(C)s3)CC2CCO)cc1", "note": "(stereo not shown)", "hERG current change (%, negative = inhibition) at 10uM": -19.4}, {"smiles": "CCOC(=O)C1CCCC(NS(=O)(=O)c2ccc(NC(C)=O)cc2)C1", "note": "(stereo not shown)", "hERG current change (%, negative = inhibition) at 10uM": -2.41}, {"smiles": "Clc1ccc(SCCCN2CCCCC2)cc1.O=C(O)C(=O)O", "hERG current change (%, negative = inhibition) at 10uM": -76}, {"smiles": "CNC(=O)c1ccccc1NC(=O)c1cccc(S(=O)(=O)N2CCCCC2)c1", "hERG current change (%, negative = inhibition) at 10uM": -51.1}, {"smiles": "O=C(NCCSc1ncc(-c2ccc(F)cc2)[nH]1)c1ccco1", "hERG current change (%, negative = inhibition) at 10uM": -37.1}, {"smiles": "CCOC(=O)C1CCCN(Cc2nc(N)nc(Nc3ccc(C)cc3)n2)C1", "note": "(stereo not shown)", "hERG current change (%, negative = inhibition) at 10uM": -69.5}, {"smiles": "COc1ccc(/C=N/Nc2ccc(C(F)(F)F)cc2[N+](=O)[O-])cc1", "hERG current change (%, negative = inhibition) at 10uM": 5.35}, {"smiles": "CSc1ccc(/C=N/N2CCN(Cc3ccc(Cl)cc3)CC2)cc1", "hERG current change (%, negative = inhibition) at 10uM": 8.01}, {"smiles": "Cc1cc(C(F)F)nn1CC(=O)NC1CCCC1", "hERG current change (%, negative = inhibition) at 10uM": 1.56}, {"smiles": "CN(C)CCCNC(=O)c1ccc(Cl)c(S(=O)(=O)N2CCCCCC2)c1.Cl", "hERG current change (%, negative = inhibition) at 10uM": -72.4}, {"smiles": "O=C(CCS(=O)(=O)c1cccc2nsnc12)N1CCN(c2ccccc2F)CC1", "hERG current change (%, negative = inhibition) at 10uM": -30.3}, {"smiles": "Cc1ccc(C(C(=O)NC2CCCCC2)N(Cc2cccnc2)C(=O)C2COc3ccccc3O2)o1", "note": "(stereo not shown)", "hERG current change (%, negative = inhibition) at 10uM": -59.7}, {"smiles": "CCn1c(N2CCN(C(=S)NCCc3ccccc3)CC2)nc2ccccc21", "hERG current change (%, negative = inhibition) at 10uM": -50}, {"smiles": "CCN(CC(=O)Nc1c(F)cccc1F)C(=O)Cc1c(C)nc2ccccc2c1C", "hERG current change (%, negative = inhibition) at 10uM": -55.1}, {"smiles": "COc1ccccc1-c1c(C)nn2c(N3CCCCCC3)cc(C)nc12", "hERG current change (%, negative = inhibition) at 10uM": -8.02}, {"smiles": "CSCCC(NS(=O)(=O)c1ccc(C)cc1)C(=O)Nc1ccc(C)cn1", "note": "(stereo not shown)", "hERG current change (%, negative = inhibition) at 10uM": 2.68}, {"smiles": "O=S(=O)(NCc1ccc(C(F)(F)F)cc1)c1ccc(-n2cnnn2)cc1", "hERG current change (%, negative = inhibition) at 10uM": -22.2}, {"smiles": "O=S(=O)(c1ccc(OCC(O)CN2CCC(Cc3ccccc3)CC2)cc1)N1CCOCC1", "note": "(stereo not shown)", "hERG current change (%, negative = inhibition) at 10uM": -44.4}, {"smiles": "CCOC(=O)CNC(c1ccccc1)c1cc(Br)ccc1NC(=O)CCN1CCOCC1", "note": "(stereo not shown)", "hERG current change (%, negative = inhibition) at 10uM": -68}, {"smiles": "COc1cc(OC)nc(Oc2ccccc2C(=O)Oc2cccc(C)c2)n1", "hERG current change (%, negative = inhibition) at 10uM": 7.95}, {"smiles": "O=C(CCn1c(=O)oc2ccccc21)NCCCN1CCOCC1", "hERG current change (%, negative = inhibition) at 10uM": 16.9}, {"smiles": "CCN(c1ccccc1)S(=O)(=O)c1ccc(Cl)c(NC(=O)CN2CCN(C)CC2)c1", "hERG current change (%, negative = inhibition) at 10uM": -59.2}, {"smiles": "Cc1cccc(C(=O)N2CCN(c3ccc([N+](=O)[O-])c(NCc4ccco4)c3)CC2)c1", "hERG current change (%, negative = inhibition) at 10uM": -34}, {"smiles": "CC(C)(C)OC(=O)CNC(=O)c1nc[nH]c1C(=O)NCC(=O)OC(C)(C)C", "hERG current change (%, negative = inhibition) at 10uM": 3.98}, {"smiles": "COc1ccc(NS(=O)(=O)c2cccc(C(=O)NNC(=O)NCCCl)c2)cc1", "hERG current change (%, negative = inhibition) at 10uM": 20.3}, {"smiles": "Cc1ccc2oc(C(=O)N3CCC(N4CCSCC4)CC3)c(C)c2c1", "hERG current change (%, negative = inhibition) at 10uM": -30.6}, {"smiles": "O=C(Oc1ccccc1C(=S)N1CCOCC1)c1ccccc1", "hERG current change (%, negative = inhibition) at 10uM": 7.59}, {"smiles": "O=C(Nc1cccnc1)c1ccc(N2CCOCC2)c([N+](=O)[O-])c1", "hERG current change (%, negative = inhibition) at 10uM": 21.7}, {"smiles": "CN(C)CCCN(C(=O)c1cc(Cl)sc1Cl)c1nc2cc3c(cc2s1)OCO3.Cl", "hERG current change (%, negative = inhibition) at 10uM": -41.9}, {"smiles": "Cc1cccc(OCc2n(CC(=O)OC3CC(C)CCC3C(C)C)c3ccccc3[n+]2C)c1.[Cl-]", "note": "(stereo not shown)", "hERG current change (%, negative = inhibition) at 10uM": -75}, {"smiles": "Cc1ccc(NC(=O)OCCN2CCN(S(=O)(=O)c3ccc(C)cc3)CCC2=O)cc1", "hERG current change (%, negative = inhibition) at 10uM": -18.5}, {"smiles": "CNC(=O)CC1C(=O)N(c2ccc(F)cc2)C(=S)N1NC(=O)c1ccc(Br)cc1", "note": "(stereo not shown)", "hERG current change (%, negative = inhibition) at 10uM": 2.82}, {"smiles": "O=C(/C=C/c1ccccc1)NC1CC2CCC1C2", "note": "(stereo not shown)", "hERG current change (%, negative = inhibition) at 10uM": 5.72}, {"smiles": "CCCC1=NN(c2ccc([N+](=O)[O-])cc2)C(=O)/C1=C\\N(C)C", "hERG current change (%, negative = inhibition) at 10uM": -7.95}, {"smiles": "O=C1CC(N2CCC(c3nc4ccccc4o3)CC2)C(=O)N1Cc1cccs1", "note": "(stereo not shown)", "hERG current change (%, negative = inhibition) at 10uM": -30.9}, {"smiles": "NC(=O)c1ccc(NC(=O)COc2ccc(-n3cnnn3)cc2)cc1", "hERG current change (%, negative = inhibition) at 10uM": -4.26}, {"smiles": "CCn1c(/N=C/c2ccccc2NS(=O)(=O)c2ccc(C)cc2)nc2ccccc21", "hERG current change (%, negative = inhibition) at 10uM": -19.8}, {"smiles": "O=c1[nH]nc(CNc2ccc(C(F)(F)F)cc2)c2ccccc12", "hERG current change (%, negative = inhibition) at 10uM": 1.92}, {"smiles": "Cc1ccccc1Nc1c(-c2ccc(N3CCOCC3)cc2)nc2cnccn12", "hERG current change (%, negative = inhibition) at 10uM": -1.1}, {"smiles": "COc1cc(C)ccc1OCCOc1c(C)cccc1Cl", "hERG current change (%, negative = inhibition) at 10uM": 2.01}, {"smiles": "CC(C)C(=O)Nc1ccc(NC(=O)c2ccc([N+](=O)[O-])cc2Cl)cc1", "hERG current change (%, negative = inhibition) at 10uM": 5.02}, {"smiles": "CCN1CCN(C(=O)c2ccccc2N(Cc2ccccc2)S(=O)(=O)c2ccc(OC)cc2)CC1", "hERG current change (%, negative = inhibition) at 10uM": -73.1}]}]}
